# PubChem BioAssay
# The source made the active and inactive calls.
# Columns and labels:
# Albumin (Bos taurus) = Albumin (Bos taurus) (UniProt P02769); assay: compounds binding labelled BSA control protein – biochemical, small-molecule microarray, Alexa647 label, 635/667 nm fluorescence, artefact control for SMM control protein annotation, profiling panel (AID 1118); conditions: BSA-A647 binding, fluorescence 635 nm, higher = more signal;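 note: score merges 667 nm emission intensity and signal-to-noise per printed compound spot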
# Sequence of Albumin (Bos taurus) (P02769 whole entry, looked up): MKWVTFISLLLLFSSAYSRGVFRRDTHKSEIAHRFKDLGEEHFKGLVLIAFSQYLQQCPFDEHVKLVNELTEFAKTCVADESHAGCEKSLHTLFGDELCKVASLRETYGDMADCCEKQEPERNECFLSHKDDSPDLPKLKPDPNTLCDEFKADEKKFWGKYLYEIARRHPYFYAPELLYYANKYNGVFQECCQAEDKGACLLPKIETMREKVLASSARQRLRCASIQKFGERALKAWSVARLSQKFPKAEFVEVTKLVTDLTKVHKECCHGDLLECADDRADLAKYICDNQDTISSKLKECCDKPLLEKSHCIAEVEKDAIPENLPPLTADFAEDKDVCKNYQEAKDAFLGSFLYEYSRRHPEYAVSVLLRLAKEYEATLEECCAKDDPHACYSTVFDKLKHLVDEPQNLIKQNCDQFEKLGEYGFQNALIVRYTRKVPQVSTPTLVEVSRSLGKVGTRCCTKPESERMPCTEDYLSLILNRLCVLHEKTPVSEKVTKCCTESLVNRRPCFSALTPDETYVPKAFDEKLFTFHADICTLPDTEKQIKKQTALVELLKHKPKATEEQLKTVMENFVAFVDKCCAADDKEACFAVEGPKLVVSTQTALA
# [1] = probe aXIP binding to arrayed compounds – biochemical, NeuroSMM set, 635/667 nm fluorescence, primary screen (AID 1119); conditions: small-molecule microarray, higher = more signal, called active from +8 up or from −8 down;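 note: probe is the protein aXip251-270 applied at 1 µg/mL to compound-printed slides; binding of probe to printed compounds measured as 667 nm fluorescence plus signal to noise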
# [2] = probe aNOTCH3 binding on compound microarray – biochemical, small-molecule microarray, 635/667 nm fluorescence, primary screen (AID 1120); conditions: higher = more signal;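 note: probe is a biotin-tagged antibody raised against NOTCH3 rather than NOTCH3 protein; score merges spot fluorescence near 667 nm with spot signal to noise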
# [3] = probe aNOTCH2 binding on compound microarray – biochemical, small-molecule microarray, 635/667 nm fluorescence, primary screen (AID 1121); conditions: higher = more signal;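 note: score merges feature fluorescence read at 667 nm with its signal to noise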
# [4] = target: Carbonic anhydrase 2 (Homo sapiens) (UniProt P00918); assay: compounds binding carbonic anhydrase 2 – biochemical, small-molecule microarray, Alexa647-labelled CAII, profiling panel (AID 1122); conditions: CAII-A647 binding fluorescence, higher = more signal
# [5] = COS7 lysate on small-molecule microarray, probe aHis, 635 nm (AID 1123); conditions: COS7 cell lysate, fluorescence, higher = more signal;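 note: z-score combines 667nm fluorescence intensity with signal-to-noise per printed compound spot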
# [6] = probe aLAP1 signal on lysate-treated microarray – cell lysate, small-molecule microarray, COS7 lysate, primary screen (AID 1124); conditions: probe aLAP1, fluorescence, higher = more signal;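 note: lysate comes from COS7 cells expressing LAP1 and is applied at 0.3 µg/mL; score merges spot fluorescence near 667 nm with signal-to-noise over triplicate slides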
# Sam68 (KHDRBS1) = assay: compounds binding KHDRBS1 protein – biochemical, small-molecule microarray, 635 nm fluorescence, primary screen (AID 1125); conditions: higher = more signal;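 note: score merges 667 nm channel intensity with signal to noise over triplicate slides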
# [7] = test system: Chordin-like protein 2 (CHRDL2); assay: compounds binding chordin-like 2 – biochemical, small-molecule microarray, 635 nm fluorescence, primary screen (AID 1126); conditions: fluorescence 635 nm, higher = more signal;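 note: printed compound slides probed with Chrdl2 protein at 4 µg/mL for 1 h at 4 C; score merges 667 nm emission intensity with signal to noise over three replicate slides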
# [8] = target: Concanavalin-A (Canavalia ensiformis) (UniProt P02866); assay: compounds binding concanavalin A lectin – biochemical, small-molecule microarray, Alexa647 label, 635 nm, artefact control for SMM control protein annotation, primary screen (AID 1127); conditions: ConA-A647 binding fluorescence, higher = more signal;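 note: z combines 667 nm emission intensity with signal-to-noise across three replicate slides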
# Sequence of Concanavalin-A (Canavalia ensiformis) (P02866 whole entry, looked up): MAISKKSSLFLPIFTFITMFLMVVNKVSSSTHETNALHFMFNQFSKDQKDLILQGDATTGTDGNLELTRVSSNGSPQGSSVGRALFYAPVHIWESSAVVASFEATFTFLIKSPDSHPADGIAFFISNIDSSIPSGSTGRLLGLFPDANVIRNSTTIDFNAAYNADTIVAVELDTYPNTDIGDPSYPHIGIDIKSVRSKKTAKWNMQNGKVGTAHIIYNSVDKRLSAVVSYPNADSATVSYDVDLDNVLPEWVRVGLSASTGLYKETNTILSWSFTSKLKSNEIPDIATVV
# [9] = compounds binding Alexa647 anti-His antibody – biochemical, small-molecule microarray, 635 nm fluorescence, artefact control for SMM control protein annotation, primary screen (AID 1128); conditions: higher = more signal;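 note: score merges feature fluorescence with signal-to-noise for each printed compound spot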
# [10] = test system: Human papillomavirus type 1a E7 protein (residues 1-88); assay: HPV1a E7 small-molecule binders, primary screen, biochemical, small-molecule microarray, residues 1-88, 635 nm (AID 1129); conditions: small-molecule microarray binding, fluorescence 635 nm; higher = more signal
# [11] = target: Focal adhesion kinase 1 (Homo sapiens) (UniProt Q05397); assay: PTK2 protein binding on printed compound slides – biochemical, small-molecule microarray, 635/667 nm fluorescence, BSA, DTT, primary screen (AID 1130); conditions: 635 nm fluorescence, higher = more signal;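 note: composite of spot emission at 667 nm and signal to noise over triplicate slides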
# Sequence of Focal adhesion kinase 1 (Homo sapiens) (Q05397 whole entry, looked up): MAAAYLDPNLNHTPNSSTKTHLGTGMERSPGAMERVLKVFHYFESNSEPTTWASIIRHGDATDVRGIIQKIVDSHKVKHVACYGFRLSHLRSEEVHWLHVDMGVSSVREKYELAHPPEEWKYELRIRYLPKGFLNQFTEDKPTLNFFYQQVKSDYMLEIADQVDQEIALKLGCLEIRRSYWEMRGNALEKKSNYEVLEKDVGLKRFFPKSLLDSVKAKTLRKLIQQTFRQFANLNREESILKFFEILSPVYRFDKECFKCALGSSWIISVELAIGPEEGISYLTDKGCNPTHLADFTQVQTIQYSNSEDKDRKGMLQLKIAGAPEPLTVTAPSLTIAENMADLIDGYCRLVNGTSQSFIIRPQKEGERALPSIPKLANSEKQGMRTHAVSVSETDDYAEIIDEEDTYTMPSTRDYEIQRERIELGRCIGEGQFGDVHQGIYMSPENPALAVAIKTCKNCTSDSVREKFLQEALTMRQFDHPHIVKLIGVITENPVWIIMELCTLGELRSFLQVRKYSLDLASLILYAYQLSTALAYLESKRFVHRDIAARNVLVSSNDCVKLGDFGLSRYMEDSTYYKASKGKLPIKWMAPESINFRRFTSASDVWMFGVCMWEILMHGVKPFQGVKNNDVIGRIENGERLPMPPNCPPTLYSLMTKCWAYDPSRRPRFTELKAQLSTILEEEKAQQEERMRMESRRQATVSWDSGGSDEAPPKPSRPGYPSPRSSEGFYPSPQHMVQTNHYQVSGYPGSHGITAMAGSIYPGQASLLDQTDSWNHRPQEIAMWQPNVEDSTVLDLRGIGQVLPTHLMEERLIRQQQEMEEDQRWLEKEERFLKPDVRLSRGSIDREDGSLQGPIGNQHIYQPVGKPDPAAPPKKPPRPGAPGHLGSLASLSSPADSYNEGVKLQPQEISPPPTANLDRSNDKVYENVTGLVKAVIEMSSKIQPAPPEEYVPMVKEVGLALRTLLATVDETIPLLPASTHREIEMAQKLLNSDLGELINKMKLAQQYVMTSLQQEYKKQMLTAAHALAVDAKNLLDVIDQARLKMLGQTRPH
# [12] = test system: Fibrinogen (Alexa647-labelled); assay: Alexa647-fibrinogen binding to printed small molecules – biochemical, small-molecule microarray, 635/667 nm fluorescence, artefact control for SMM control-protein annotation, profiling panel (AID 1131); conditions: fibrinogen-A647 binding fluorescence, higher = more signal;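 note: z-score merges 667 nm fluorescence with per-spot signal-to-noise over triplicate slides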
# [13] = target: Follistatin (Homo sapiens) (UniProt P19883); assay: FST protein binding to printed compounds – biochemical, small-molecule microarray, 635/667 nm fluorescence, primary screen (AID 1132); conditions: 635 nm fluorescence, higher = more signal
# Sequence of Follistatin (Homo sapiens) (P19883 whole entry, looked up): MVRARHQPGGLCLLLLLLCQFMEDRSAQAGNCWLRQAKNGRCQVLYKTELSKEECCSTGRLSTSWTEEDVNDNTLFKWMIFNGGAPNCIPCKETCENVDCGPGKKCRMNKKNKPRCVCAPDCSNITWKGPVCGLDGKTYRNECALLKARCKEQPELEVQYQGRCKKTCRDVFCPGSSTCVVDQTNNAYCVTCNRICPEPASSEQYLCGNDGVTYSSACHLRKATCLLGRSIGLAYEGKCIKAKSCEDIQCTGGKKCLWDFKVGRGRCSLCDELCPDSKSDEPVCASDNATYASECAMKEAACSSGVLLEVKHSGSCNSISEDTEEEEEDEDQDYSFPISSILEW
# [14] = target: Fibroblast growth factor 2 (Homo sapiens) (UniProt P09038); assay: basic fibroblast growth factor binding to printed compounds – biochemical, small-molecule microarray, 635/667 nm fluorescence, primary screen (AID 1133); conditions: FGF2, fluorescence 635/667, higher = more signal
# Sequence of Fibroblast growth factor 2 (Homo sapiens) (P09038 whole entry, looked up): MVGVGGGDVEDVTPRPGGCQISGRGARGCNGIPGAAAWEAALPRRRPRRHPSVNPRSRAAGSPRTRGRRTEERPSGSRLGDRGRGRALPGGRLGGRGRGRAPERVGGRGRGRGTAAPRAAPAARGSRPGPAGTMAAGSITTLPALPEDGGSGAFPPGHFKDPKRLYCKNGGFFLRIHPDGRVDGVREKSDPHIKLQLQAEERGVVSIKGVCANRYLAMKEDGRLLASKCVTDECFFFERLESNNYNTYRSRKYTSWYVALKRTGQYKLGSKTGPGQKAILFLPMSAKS
# [15] = JC-1 mitochondrial potential readout, lung cancer cells – cell-based, A549, JC-1 fluorescence, basal, 24 h, 100 nL, profiling panel (AID 1138); conditions: higher = more signal;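 note: A549 lung adenocarcinoma cells under basal conditions with no added stimulus; test concentration not given here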
# Lefty1 = Lefty1 protein binding to printed compounds – biochemical, small-molecule microarray, 635/667 nm fluorescence, primary screen (AID 1139); conditions: fluorescence 635/667, higher = more signal
# [16] = test system: wheat germ agglutinin (Triticum aestivum), Alexa647-labelled; assay: Alexa647-WGA lectin binding to printed small molecules – biochemical, small-molecule microarray, 635/667 nm fluorescence, artefact control for SMM control-protein annotation, profiling panel (AID 1140); conditions: WGA-A647 binding, 635 nm fluorescence, higher = more signal;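 note: score merges 667 nm feature emission with signal to noise over triplicate slides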
# [17] = target: Luciferin 4-monooxygenase (Photinus pyralis) (UniProt P08659); assay: inhibition of purified Photinus pyralis luciferase – biochemical, luminescence, purified enzyme, 2006 set, primary screen (AID 1141); conditions: purified firefly luciferase, SteadyGlo luminescence, 30 min; higher = more signal, called active from +8 up or from −8 down;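 note: cell-free assay with purified firefly luciferase at 100 ng per well in PBS; test concentration not given here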
# Sequence of Luciferin 4-monooxygenase (Photinus pyralis) (P08659 whole entry, looked up): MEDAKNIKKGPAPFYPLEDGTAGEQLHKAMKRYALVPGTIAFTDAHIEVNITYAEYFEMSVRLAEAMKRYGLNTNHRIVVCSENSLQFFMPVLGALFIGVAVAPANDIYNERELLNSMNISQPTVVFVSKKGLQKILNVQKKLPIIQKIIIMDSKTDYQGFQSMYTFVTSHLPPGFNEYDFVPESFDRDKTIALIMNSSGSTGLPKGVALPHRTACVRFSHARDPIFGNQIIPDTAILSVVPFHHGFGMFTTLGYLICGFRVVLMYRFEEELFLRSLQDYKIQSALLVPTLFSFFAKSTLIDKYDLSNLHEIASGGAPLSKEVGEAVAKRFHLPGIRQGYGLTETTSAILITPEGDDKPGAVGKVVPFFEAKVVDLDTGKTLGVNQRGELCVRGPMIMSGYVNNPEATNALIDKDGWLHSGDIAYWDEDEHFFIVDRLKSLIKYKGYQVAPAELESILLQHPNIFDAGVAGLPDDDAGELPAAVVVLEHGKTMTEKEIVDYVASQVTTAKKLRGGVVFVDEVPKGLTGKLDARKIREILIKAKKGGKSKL
Compound,composite z-score (Albumin (Bos taurus)),composite Z-score [1],composite z-score [2],composite z-score [3],composite z-score [4],composite z-score [5],composite z-score [6],composite z-score (Sam68 (KHDRBS1)),composite z-score [7],composite z-score [8],composite z-score [9],composite z-score [10],composite z-score [11],composite z-score [12],composite z-score [13],composite z-score [14],z-score [15],composite z-score (Lefty1),composite z-score [16],z-score [17]
CCCC[C@@H]1C[C@H]1[C@@H](NC(=O)c1ccccc1)c1ccccc1C(F)(F)F,1.01,-0.814 (inactive),0.0493,0.0116,0.412,3.03,0.13,1.14,0.377,1.17,0.412,1.22,0.826,1.03,0.243,-0.113,0.294,-0.826,1.17,1.31 (inactive)
C[C@@H]1NC(=O)[C@H](Cc2ccccc2)NC(=O)[C@@]23C(=O)N[C@@H](Cc4ccccc4)C2[C@H](C)[C@@]2(C)O[C@H]2C3/C=C/C/C=C\CNC1=O (stereo not given in full),0.0296,0.0437 (inactive),-0.0996,0.364,0.82,-0.741,-0.634,-0.276,0.399,-0.265,0.0093,-1.79,-0.524,-0.89,0.216,0.0447,-0.0521,0.256,-0.906,-0.0116 (inactive)
CO[C@H]1COC(=O)CC=C[C@H](C)[C@@H](OC)COC(=O)[C@H](Cc2ccccc2)NC(=O)CC=C[C@@H]1C,-2.12,0.699 (inactive),-0.132,-0.0743,-0.961,-0.566,-0.287,-0.777,1.46,-2.53,-1.1,-2.59,0.264,-1.23,1.42,1.34,1.39,1.59,-0.324,-1.06 (inactive)
COc1ccc([Si](C)(C)[C@H]2[C@H](CCO)O[C@@]3(C(=O)N(Cc4ccc(N5CCCCC5=O)cc4)c4ccccc43)[C@@H]2C)cc1,0.643,-0.247 (inactive),0.25,-0.0846,0.596,1.79,0.109,1.3,-0.0425,1.12,1.91,1.1,0.0098,0.903,1.3,0.753,1.33,1.36,1.14,-1.39 (inactive)
CC(C)C[C@@H]1NC(=O)[C@H](CC(C)C)NC(=O)[C@@]23C(=O)N[C@@H](Cc4ccccc4)C2[C@H](C)[C@@]2(C)O[C@H]2C3/C=C/CC/C=C/CNC1=O (stereo not given in full),0.734,-0.392 (inactive),-0.0657,-0.118,0.578,0.268,-0.219,1.05,0.702,1.02,0.239,0.329,0.427,0.722,0.758,0.319,0.234,1.01,0.265,0.244 (inactive)
COC(=O)c1ccc(C#CC(NP(=O)(c2ccccc2)c2ccccc2)c2ccccc2)cc1 (stereo not given),1,0.444 (inactive),0.272,0.335,1.1,2.59,-0.0375,1.08,1.49,1.15,0.15,1.18,0.671,0.963,1.41,-0.0037,1.53,0.468,1.43,0.853 (inactive)
O=C1OCCC/C=C\[C@H]2OC34C=CCN(CCN5CCOCC5)C(=O)[C@H]3N(CCCCCO)C(=O)[C@@H]4C12 (stereo not given in full),-1.22,1.39 (inactive),-0.246,-0.162,0.816,-0.687,-0.401,-0.369,-1.15,-0.167,-0.265,-2.02,-1.29,-1.25,-0.267,-0.821,-0.203,-0.84,-0.858,0.32 (inactive)
CO[C@@H]1COC(=O)[C@@H]2CCCN2C(=O)CC=C[C@@H](C)[C@H](OC)COC(=O)[C@@H]2CCCN2C(=O)CC=C[C@H]1C,-1.36,-0.286 (inactive),-0.0699,-0.141,-0.439,-0.422,0.169,-0.149,1.36,-0.512,-0.775,-1.7,-0.191,-1.15,1.34,1.58,1.01,1.31,-0.949,-1.44 (inactive)
COc1cccc([C@@H]2[C@@H](C)CC[C@H]3C(=O)N(C)[C@@H](C(C)C)C(=O)N23)c1,-0.199,0.4 (inactive),-0.0111,-0.181,-0.155,0.0706,-0.343,0.346,0.466,0.416,0.381,0.694,1.24,-0.0271,0.388,0.348,1.68,0.915,0.168,-1.56 (inactive)
CN1C2C=C(c3ccc(CO)cc3)C(C3C(=O)N(C(N)=O)C(=O)C32)C1c1cccs1 (stereo not given),-0.444,0.173 (inactive),0.0261,-0.162,0.704,0.4,-0.342,0.0726,-0.934,-0.0029,-0.734,-0.343,-0.0644,-0.25,-0.513,-0.676,1.38,0.358,-0.543,-1.49 (inactive)
